Common to all, as to experiment: MAPPIT interaction score (arbitrary units); higher = stronger binary interaction signal, active = hit call of the paper
In one experiment the target is CG31600. The settings on record: MAPPIT configuration: N-C; pair source set: screen_4.
A further experiment addresses CG2852. The settings on record: pair source set: Lit-BM-16.
A further experiment concerns the target CG3085. Particulars: MAPPIT configuration: N-C; pair source set: screen_3.
The next experiment has as its target CG8281. Particulars: MAPPIT configuration: N-N; pair source set: screen_1.
A further experiment addresses Gale. Particulars: MAPPIT configuration: N-N; pair source set: DPIM.
A further experiment concerns the target PHDP. Particulars: MAPPIT configuration: N-N; pair source set: Finley_Y2H.
Another experiment addresses Vsx2. Particulars: MAPPIT configuration: N-N; pair source set: Finley_Y2H.
Another experiment has as its target eco. The settings on record: MAPPIT configuration: N-N; pair source set: screen_1.
For the next experiment, the target named is CG32425. The settings on record: MAPPIT configuration: N-C; pair source set: screen_3.
A further experiment addresses CG5327. The settings on record: MAPPIT configuration: N-C; pair source set: screen_3.
For another experiment, the target named is CG32182. The settings on record: MAPPIT configuration: N-N; pair source set: RRS.
In another experiment the target is CG32809. Particulars: MAPPIT configuration: N-N; pair source set: Curagen_low_conf.
Another experiment addresses RhoGAP92B. Particulars: MAPPIT configuration: N-N; pair source set: Curagen_low_conf.
The target in a further experiment is CG2991. Particulars: MAPPIT configuration: N-N; pair source set: RRS.
In the next experiment the target is CG31121. Particulars: MAPPIT configuration: N-N; pair source set: Curagen_high_conf.
The target in the next experiment is CG30472. Particulars: pair source set: RRS.
The target in a further experiment is CG30349. Particulars: MAPPIT configuration: N-N; pair source set: Curagen_low_conf.
A further experiment addresses CG31523. Particulars: MAPPIT configuration: N-C; pair source set: screen_3.
In the next experiment the target is EMC5. Particulars: MAPPIT configuration: N-C; pair source set: screen_3.
The target of another experiment is RNASEK. The settings on record: MAPPIT configuration: N-C; pair source set: screen_3.
For another experiment, the target named is CG31550. Particulars: MAPPIT configuration: N-N; pair source set: Lit-BS-16.
The target in the next experiment is GstE2. The settings on record: MAPPIT configuration: N-N; pair source set: Finley_Y2H.
Another experiment concerns the target PAN3. Particulars: MAPPIT configuration: N-N; pair source set: Lit-BS-16.
The target of the next experiment is Rbp6. Particulars: MAPPIT configuration: N-N; pair source set: Finley_Y2H.

In the supplement of paper PMC10105736 one finds MAPPIT interaction score data, which are given here for twelve molecules.

A number with no mark means an inactive call.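 Rule for the calls: active = MAPPIT score above the 99th percentile of random reference set scores in the same batch; inactive = at or below it.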
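Note: HEK293T cells with Epo stimulation, STAT-responsive firefly luciferase reporter, fold induction versus unstimulated cells divided by the larger fold induction of two negative controls lacking either bait or prey.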

B1: zetaTry (protein)
chain: MSSSWIVGLLAFLVSLVALTQGLPLLEDLDEKSVPDGRIVGGYATDIAQVPYQISLRYKGITTPENPFRHRCGGSIFNETTIVTAAHCVIGTVASQYKVVAGTNFQTGSDGVITNVKEIVMHEGYYSGAAYNNDIAILFVDPPLPLNNFTIKAIKLALEQPIEGTVSKVSGWGTTSPGGYSSNQLLAVDVPIVSNELCDQDYEDFGDETYRITSAMLCAGKRGVGGADACQGDSGGPLAVRDELYGVVSWGNSCALPNYPGVYANVAYLRPWIDAVLAGL
Turning to B1, the MAPPIT interaction score in the experiment with CG31600 was 0.866.

B2: Pdi (protein)
chain: MKFLICALFLAASYVAASAEAEVKVEEGVLVATVDNFKQLIADNEFVLVEFYAPWCGHCKALAPEYAKAAQQLAEKESPIKLAKVDATVEGELAEQYAVRGYPTLKFFRSGSPVEYSGGRQAADIIAWVTKKTGPPAKDLTSVADAEQFLKDNEIAIIGFFKDLESEEAKTFTKVANALDSFVFGVSSNADVIAKYEAKDNGVVLFKPFDDKKSVFEGELNEENLKKFAQVQSLPLIVDFNHESASKIFGGSIKSHLLFFVSREGGHIEKYVDPLKEIAKKYRDDILFVTISSDEEDHTRIFEFFGMNKEEVPTIRLIKLEEDMAKYKPESDDLSAETIEAFLKKFLDGKLKQHLLSQELPEDWDKNPVKVLVSSNFESVALDKSKSVLVEFYAPWCGHCKQLAPIYDQLAEKYKDNEDIVIAKMDSTANELESIKISSFPTIKYFRKEDNKVIDFNLDRTLDDFVKFLDANGEVADSEPVEETEEEEEAPKKDEL
Consider B2, for which the values for the MAPPIT interaction score with CG2852 (MAPPIT configuration: N-C) and with CG2852 (MAPPIT configuration: N-N) were -0.281 and 1.74, respectively.

B3: PolZ2 (protein)
chain: MQAEIKADIIVEAMEVLVNHILYVRGIYPSHIFKMKRMYNSPIYVSIFPPLNNYLAGVLKSAQELLRRRELQCLELIVYQKENEKLESYKMQLETQRSGLPAEDHLMEFEQNMRSVIYKISQRLNQAPKLPAGSCQFKVHLHTTQEAFIRFSHDSQYQEFPWLQTQKTESQATGRTVYLLPLARVDDLGLKMDVLIVN
For B3, the MAPPIT interaction score with CG3085 was 1.42; in the experiment with CG8281, 1.67; with Gale, 0.112; with PHDP it was -0.0614; with Vsx2, 0.017; in the experiment with eco, 0.29.

B4: hth (protein)
chain: MAQPRYDDGLHGYGMDSGAAAAAMYDPHAGHRPPGLQGLPSHHSPHMTHAAAAAATVGMHGYHSGAGGHGTPSHVSPVGNHLMGAIPEVHKRDKDAIYEHPLFPLLALIFEKCELATCTPREPGVQGGDVCSSESFNEDIAMFSKQIRSQKPYYTADPEVDSLMVQAIQVLRFHLLELEKVHELCDNFCHRYISCLKGKMPIDLVIDERDTTKPPELGSANGEGRSNADSTSHTDGASTPDVRPPSSSLSYGGAMNDDARSPGAGSTPGPLSQQPPALDTSDPDGKFLSSLNPSELTYDGRWCRREWSSPADARNADASRRLYSSVFLGSPDNFGTSASGDASNASIGSGEGTGEEDDDASGKKNQKKRGIFPKVATNILRAWLFQHLTHPYPSEDQKKQLAQDTGLTILQVNNWFINARRRIVQPMIDQSNRAVYTPHPGPSGYGHDAMGYMMDSQAHMMHRPPGDPGFHQGYPHYPPAEYYGQHL
Regarding B4, the MAPPIT interaction score was 3.41 with CG32425 and 3.17 in the experiment with CG5327.

B5: RpS3A (protein)
chain: MAVGKNKGLSKGGKKGGKKKVVDPFSRKDWYDVKAPNMFQTRQIGKTLVNRTQGQRIASDYLKGRVFEVSLADLQKDIDPERSFRKFRLIAEDVQDRNVLCNFHGMDLTTDKYRSMVKKWQTLIEAIVEAKTVDGYLLRVFCIGFTAKDQQSQRKTCYAQQSQVRKIRARMTDIITNEVSGADLKQLVNKLALDSIAKDIEKSCQRIYPLHDVYIRKVKVLKKPRFDVSKLLELHGDGGGKSVEAVVSSEGAVIDRPEGYEPPVQEAV
Consider B5, for which, in the experiment with CG32182, the MAPPIT interaction score is 0.147.

B6: Nup62 (protein)
chain: MVFQLPTTTAAPTGGATSSFSFGLSTGTPAAAPASGAATTAPATKTTFSFGTPAPTAGIGGGDADNSKAQAPPAFGFGLGSGTASAPLTLGTQAAANPASTTSATATGTSAAPPAFGGFTAQPAASVVPTIATSAPNTAATTTGLLGGSGLGAPKTTAAASTTLTAAPSAIASTQGAAPAPTLSTGGAFANLTTETKTTDSSAVSTASQLSYHQLEEHINKWTLEFEEQEKVFTEQATQINAWDKLLISNNGKIVELNDAVKKVKTDQQVLDQELEFIATQQKELEDSLGPLEKEFVNLPRVDMERSQTYLMVENLDTQLKQMSEDLKEIIDNLNEANKGQDTTDPIIQIGKILNAHMNSLQWIESQSTNISKKLEDIGKIQDSQKRDIFRAPF
In the case of B6, the MAPPIT interaction score in the experiment with CG32809 is 2.19; with RhoGAP92B, 0.00556.

B7: wda (protein)
chain: MSLPSASNHAHAASPVYSNSNNNKSSASSKKTSSKNDLLRCAVGLLLKQKNYVSNERFRRSDFLLLQNKQQFAVNKMLDTDLHGGNSFTFSNVQVITNNQHTVDQQFGRFSQFVEAQAEPLRLEMKRFYGPMLCHFYLDLLKAREPRGAVELLRKYAHLVAPVDMYDAPPPTKINGCSTTANESTFNIRFAKEAQDTGDTELDYFMRLVQTLSGYTRLEAAESDDTVAHFRSSKYELHTTAVVVNRICAYLQRRGHVLIMNLLYTWLHVHIVENEQRAFSEDHLLGLTDDLEGEDGEDDVVSKPAVTLNTRGDIRPSKSLTEKSNRKRPAEEPNIMLETDIKQEVETDESAELSKLQLNIDACLDTLKSATEQILKSQVELPRFLRISERSRGLTSAHLDPSECHMLAGFDNSAVQLWQLNQSYCRGKSFYRRYPQKRCPWELNNCANQEEETDEDSSDEDVKCSEEERRERNRARHCKYADNSYNEYGGFQLRGHTKGVTDVRFSAHYPLMYSVSKDATMRCWRAHNLHCAAIYRSHNYPIWCLDESPVGQYVVTGSKDLSARLWSLEKEHALIIYAGHTQDVECVAFHPNGNYIATGSADHSVRLWCATSGKLMRVFADCRQAVTQLAFSPDGKMLAAAGEETKVRIFDLAAGAQLAELKDHSASISSLSWSTHNRHLATACSDGTLRLWDIKKLSPMSDNSSAGSSSSATTNRVLTVNSSCQRLVDVFYGTSKTLYCIGT
For B7, the MAPPIT interaction score with CG2991 was -0.317.

B8: Hsc70-5 (protein)
chain: MLRVPKFLPRLARQAGVVPSHMSGASSMFRNLPGASNGISSQLRYKSGEVKGAVIGIDLGTTNSCLAVMEGKQAKVIENAEGARTTPSHVAFTKDGERLVGMPAKRQAVTNSANTFYATKRLIGRRFDDPEVKKDITNLSYKVVKASNGDAWVSSTDGKVYSPSQIGAFILMKMKETAEAYLNTPVKNAVVTVPAYFNDSQRQATKDAGQIAGLNVLRVINEPTAAALAYGMDKTEDKIIAVYDLGGGTFDISILEIQKGVFEVKSTNGDTLLGGEDFDNHIVNFLVAEFKKDSGIDIRKDNIAMQRLKEAAEKAKCELSSSQQTDINLPYLTMDAAGPQHMNLKLTRSKLESLVGDLIKRTIQPCQKALSDAEVSKSEIGEVLLVGGMTRMPKVQSTVQELFGRQPSRSVNPDEAVAVGAAVQGGVLAGDVTDVLLLDVTPLSLGIETLGGVFTRLISRNTTIPTKKSQVFSTASDGQTQVEIKVHQGEREMANDNKLLGSFTLVGIPPAPRGVPQIEVVFDIDANGIVHVSAKDKGTGKEQQIVIQSSGGLSKDEIENMIKKAEEYATADKQKRELIEIVNQGESIVHDTETKMEEFKSQLPAEECEKLKKEIADLRTLLANKETADLEEVRKATSSLQQSSLKLFELAYKKMSAERESNAGAGSSDSSSSSDTSGEAKKEEKN
With B8, the MAPPIT interaction score in the experiment with CG31121 is 0.0518.

B9: Or43b (protein)
chain: MFGHFKLVYPAPISEPIQSRDSNAYMMETLRNSGLNLKNDFGIGRKIWRVFSFTYNMVILPVSFPINYVIHLAEFPPELLLQSLQLCLNTWCFALKFFTLIVYTHRLELANKHFDELDKYCVKPAEKRKVRDMVATITRLYLTFVVVYVLYATSTLLDGLLHHRVPYNTYYPFINWRVDRTQMYIQSFLEYFTVGYAIYVATATDSYPVIYVAALRTHILLLKDRIIYLGDPSNEGSSDPSYMFKSLVDCIKAHRTMLNFCDAIQPIISGTIFAQFIICGSILGIIMINMVLFADQSTRFGIVIYVMAVLLQTFPLCFYCNAIVDDCKELAHALFHSAWWVQDKRYQRTVIQFLQKLQQPMTFTAMNIFNINLATNINVAKFAFTVYAIASGMNLDQKLSIKE
Take B9: the MAPPIT interaction score was 0.0282 with CG30472 (MAPPIT configuration: N-C) and 0.0958 with CG30472 (MAPPIT configuration: N-N).

B10: kdn (protein)
chain: MSLYRISARKLSEAQKLPNVGAYVRMIAADGKSLRDVLAAKVPQEQERVKNFRKQHGATKMGETTIDMMYGGMRGIKALVTETSVLDADEGIRFRGLSIPECQKVLPAADGGTEPLPEGLFWLLLTGEVPTKSQVQQLSREWAERAALPQHVVTMLNNMPTTLHPMSQFAAAVTALNHDSKFAKAYSDGVHKSKYWEYVYEDSMDLIAKLPVVAATIYCNTYRGGKGSRSIDSSLDWSANFVKMLGYDNAPFTELMRLYLTIHSDHEGGNVSAHTVHLVGSALSDPYLSFAAGLNGLAGPLHGLANQEVLVWLRKLQKEAGNNPSEEQLKEYIWKTLKSGQVVPGYGHAVLRKTDPRYTCQREFALKHLPEDETFQLVSKIYKVVPPILTETGKVKNPWPNVDAHSGVLLQYYGMKEMNYYTVLFGVSRALGVLASLVWDRALGLPIERPKSFSTDLLVKMVQK
With B10, the MAPPIT interaction score with CG30349 was 0.214.

B11: CG33169 (protein)
chain: MRQLKGKVKETRKQKKERKLDNLETQAKIRTVVLPALGVLAVFLVLFVYLKTRPAVLA
B11: the MAPPIT interaction score is 0.414 with CG31523, -0.647 with EMC5 and 0.381 in the experiment with RNASEK.

B12: CycB (protein)
chain: MVGTTLKMRGDENASENFKQVQLKKLTVPSMEATTKRAALGDLQNRGISRPIAAKDAAQKDSKDLKLTDALRNAKARVDSHWKKQPLGSTNGNGNGAVPPKVNEGGVSAFLRSNSVRNRVPTKTTVEPTKVTVKSSSSENVNEPTLKREDSNLSKKSLTKLRAALAKPVMGVSGIRREPVAVSRKEAETKKELPETKKDSLEVKKDATRMPLIRGNSAVTTTTSTMPTTMSLSSKRLAGIEDIDANDKENLVLVSEYVNDIYDYLYQVELEQPIHKDHLAGQKEVSHKMRAVLIDWINEVHLQFHLAAETFQLAVAIIDRYLQVVKDTKRTYLQLVGVTALFIATKYEELFPPAIGDFVFITDDTYTARQIRQMELQIFKAIDCNLSRPLPIHFLRRYSKAAGAEDEHHTMSKYFIELASVDYEMATYRPSEIAAASLFLSLHLLNGNHRAGTGFNDRHWTPTLTFYSRYSAAHLRPITRLIAKLARDAPQAKLKAIYNKYQGSKFQKIALRTELTGALMDSIVGQSQRK
For the molecule B12, the MAPPIT interaction score in the experiment with CG31550 was 0.517; with GstE2 it was 0.748; in the experiment with PAN3, 0.557; with Rbp6, 0.383.
